Hits are enriched below; roughly 19% of the tested compounds scored in any of these assays.
TDP1 inh = qHTS Assay for Inhibitors of Tyrosyl-DNA Phosphodiesterase (TDP1) | Tyrosyl-DNA phosphodiesterase 1 (Homo sapiens), Q9NUW8 | recombinant TDP1, AlphaScreen DNA substrate cleavage | Potency, µM (top dose mostly 130 µM), most hits filed as inhibitors | 350,000 tested, 0.28% active; further: nearly all actives have a fitted effect of over 40% in size
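Signal: AlphaScreen proximity between streptavidin donor and anti-FITC acceptor beads on intact substrate. Reaction: Tdp1 1 nM, substrate 15 nM final, 5 min RT after 15 min compound preincubation.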
Gal4-VP16 FLuc = VP16 counterscreen qHTS for inhibitors of ROR gamma transcriptional activity; Potency, µM (top dose mostly 53.6 µM), usual class: inhibitors; Drosophila S2 Gal4-VP16 UAS-luciferase, luminescence, 20 h; 310,000 tested, 3.5% active;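 further: Gal4-VP16 expression switched on by copper sulfate through the metallothionein promoter; nearly all actives have a fitted effect of over 50% in size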
RORgamma inh = qHTS for inhibitors of ROR gamma transcriptional activity; Nuclear receptor ROR-gamma (Mus musculus), P51450; 310,000 tested, 5.4% active; Potency, µM (top dose mostly 53.6 µM), hits mostly inhibitors; Drosophila S2 Gal4-RORgamma UAS-luciferase reporter, 20 h; further: nearly all actives have a fitted effect of over 60% in size
Target sequence (P51450 whole entry, looked up, the tested form may be a part): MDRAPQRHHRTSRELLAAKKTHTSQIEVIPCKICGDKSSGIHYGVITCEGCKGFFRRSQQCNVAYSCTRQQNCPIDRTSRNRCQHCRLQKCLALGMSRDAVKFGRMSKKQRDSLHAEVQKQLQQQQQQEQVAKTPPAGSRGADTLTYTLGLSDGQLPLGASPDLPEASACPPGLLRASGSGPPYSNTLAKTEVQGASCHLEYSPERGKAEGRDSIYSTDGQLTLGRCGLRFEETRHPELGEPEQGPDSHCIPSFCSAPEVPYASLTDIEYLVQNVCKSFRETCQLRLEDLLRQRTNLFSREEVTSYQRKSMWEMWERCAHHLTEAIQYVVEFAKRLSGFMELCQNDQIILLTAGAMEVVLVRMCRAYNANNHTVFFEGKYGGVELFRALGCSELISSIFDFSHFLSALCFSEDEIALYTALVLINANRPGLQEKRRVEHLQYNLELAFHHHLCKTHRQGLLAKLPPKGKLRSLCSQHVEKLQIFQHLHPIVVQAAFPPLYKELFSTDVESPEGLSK
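Compounds are pin-transferred onto Drosophila Schneider cells expressing a copper-inducible Gal4–ROR gamma transactivation domain fusion. After 1 hr, copper sulfate is added to 700 uM final; luciferase is read 20 hr later.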
TDP1 cell noCPT = qHTS for Inhibitors of human tyrosyl-DNA phosphodiesterase 1 (TDP1): qHTS in cells in absence of CPT. Potency, µM (doses to about 46.2 µM), usual class: inhibitors. DT40 Tdp1-/- hTDP1 cells, no CPT, ATP luminescence, 48 h. 420,000 tested, 15% active; further: nearly all actives have a fitted effect of over 55% in size
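Luminescent ATP content (CellTiter-Glo) served as the growth readout. Knockout chicken DT40 cells expressing human TDP1 were exposed to compounds without camptothecin for a minimum 48 hr at 37 °C.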
DT40 TDP1 CPT = qHTS for Inhibitors of human tyrosyl-DNA phosphodiesterase 1 (TDP1): qHTS in cells in presence of CPT | chicken DT40 Tdp1-/-;hTDP1 cells + 20 nM CPT, ATP luminescence, 48 h | Potency, µM (top dose mostly 46.2 µM), actives largely listed as inhibitors | 420,000 tested, 12% active | AID 686979, 2013; further: nearly all actives have a fitted effect of over 55% in size
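Chicken DT40 Tdp1-/- cells complemented with human TDP1, 400 cells/well, exposed to compounds plus 20 nM camptothecin for at least 48 h at 37 C; viability read as ATP content by CellTiter-Glo luminescence.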
A number is an active result; n = inactive; u = inconclusive; x = no result given; [ ] = remark or other dose. The call rests on the fitted dose curve; in most records, active means well fitted curve in the direction sought with a large enough effect; inconclusive means small, poorly fitted or top-dose-only effect, or another doubt; inactive means no such curve, though single readings can be large; an effect the other way counts as inactive or inconclusive.

SMILES	TDP1 inh	Gal4-VP16 FLuc	RORgamma inh	TDP1 cell noCPT	DT40 TDP1 CPT
CC(Sc1ncccn1)C(=O)NC1(C#N)CCCCC1 (centres undefined)	n	x	x	n	n
COc1ccc(OCC(=O)Nc2ccc(O)c(-c3nc4ccccc4s3)c2)cc1	n[12.3 µM]	x	x	u	0.82µM
C#CCNc1cc(-c2ccccc2)nc2ncnn12	n	n	n	n	n
COc1ccccc1N(CC(=O)NC1CCCC1)C(=O)c1csnn1	n	n[0.365 µM]	n	u	n
Cc1cc(C)cc(Nc2cc(=O)n(C3CCCCC3)c(=O)[nH]2)c1	n	u	n	18µM	u
CCN(CCO)c1nc(SC)nc2c1sc1nc(-c3ccco3)c3c(c12)CCC3	n	n	n	n	n
Cc1ccc(C)c(NC(=S)NCc2ccccc2)c1	x	5µM	3.2µM	u	u
CCNc1ccc(C(=O)OCC)cc1NC(=O)c1cc(S(=O)(=O)N2CCOCC2)ccc1C	n	n	n	n	n
Cc1ccc2oc(=O)c3cnn(CC(=O)NC4CCN(Cc5ccccc5)CC4)c3c2c1	n	n	n	20.6µM	16.4µM
Cn1c(NC(=O)c2cccs2)cc(=O)n(C)c1=O	n	n	n	n	n
CCN(CC)C(=O)CSc1nc(C)cc(C)n1	n	n	n	n	n
Cc1oc(-c2ccccc2F)nc1CN1CCC(C(=O)NCc2ccco2)CC1	n	n	n	n	n
C[C@H](CO)N1C[C@H](C)[C@@H](CN(C)Cc2ccccn2)Oc2ncc(-c3ccccc3)cc2C1=O	x	x	x	n	n
COc1cc(/C=N/Nc2nncc3ccccc23)cc(OC)c1OC	x	11µM	u	12µM	21µM
CS(=O)(=O)N(CC(=O)N1CCN(c2ccccc2F)CC1)c1cc(C(F)(F)F)ccc1Cl	n	n	u	16µM	u
COc1ccc(C)c2sc(=NC(=O)c3cccc(N4C(=O)CCC4=O)c3)n(C)c12	n	n	n	n	n
C/C(=N\Nc1cccc2cccnc12)c1ccccc1O	n	n	u	n	n
O=C(O)c1cccc2c1C(=O)c1ccc(-c3ccc(F)cc3OCc3ccccc3)cc1S2(=O)=O	x	x	x	n	n
Cc1nc2c3cc(F)ccc3n(Cc3ccccc3F)c2s1	n	n	n[10 µM]	u	7.3µM
COCCNC(=O)CSc1nc(-c2ccc(OC)c(OC)c2)cc(C(F)(F)F)n1	n	x	n[0.365 µM]	n	n
CCC(C)(C)N1CC(=O)N(Cc2ccccc2)C(c2ccc(OC)cc2)C1=O (centres undefined)	n	n	n	18µM	9.2µM
CCOc1cc(C(=O)NCCOC)cc(OCC)c1OCC	n	n	n	n	n
Cc1cccc2sc(N(CCN(C)C)C(=O)/C=C/c3cccs3)nc12	n	u	u	18.4µM	16.4µM
O=C(CN1CCCCC1)Nc1ccc(S(=O)(=O)c2ccc(NC(=O)CN3CCCCC3)cc2)cc1	x	x	x	13µM	16µM
COC(=O)[C@]1(C)N[C@H](CN(C)C(=O)c2ccc(F)cc2)[C@@H]2C(=O)N(Cc3ccccc3)C(=O)[C@@H]21	n	x	x	n	n
SMILES	TDP1 inh	Gal4-VP16 FLuc	RORgamma inh	TDP1 cell noCPT	DT40 TDP1 CPT
Cc1ccc2cccnc2c1	n	n	n	x	x
CC(C)(C)NC(=S)Nc1ccc(Nc2ccccc2)cc1	n	7.1µM	1.8µM	16µM	15µM
Cc1cc(C)c2nc(N(CCCN(C)C)C(=O)c3ccc4c(c3)CCCC4)sc2c1	n	x	x	10µM	21µM
CC(C)c1ccc(C(=O)NN2CCOCC2)cc1	n	u	u	n	n
CCN(CC)C(=O)[C@H]1C[C@H](CC(=O)NCc2ccc(OC)c(OC)c2)C(=O)N2CCc3c([nH]c4cc(CCC(=O)N(C)C)ccc34)[C@]12C	n	x	x	n	n
Cc1onc(-c2ccccc2Cl)c1C(=O)N1CCN(c2cccc(Cl)c2)CC1	n	n	n	1.5µM	1.6µM
O=C(O)c1ccccc1C(=O)OCc1c(-c2ccccc2)ncc2ccccc12	n	x	x	n	u
CC(C)(C)c1ccc(C(=O)Nc2ccc(N3CCOCC3)cc2)cc1	n	n	n	18.4µM	18.4µM
Cc1c(-c2ccc(O)cc2)nc2nc(-c3ccccc3)c(-c3ccccc3)nn12	n	n	n	x	x
CCOc1ccccc1N1CC(c2nc3ccccc3n2CCOc2ccc(OC)cc2)CC1=O (centres undefined)	n	x	x	18µM	u
CC(=O)NN1C(=O)c2ccccc2NC1c1ccccc1F (centres undefined)	x	n	n	n	n
CN(C)CCN(C(=O)c1ccc2c(c1)CCCC2)c1nc2cc3c(cc2s1)OCCO3	n	n	n	29.1µM	u
COc1ccc(CCNC(=O)c2cnn(-c3cccc(C)c3)c2C2CCN(C(=O)OC(C)(C)C)CC2)cc1OC	n	x	x	15µM	u
COc1cccc(-c2nc(-c3ccccn3)no2)c1OC	n	n	n	u	23µM
Nc1[nH]c(N=NC(=O)c2ccccc2O)c2ccccc12	n	u	u	u	u
O=C1CCC[C@@H]2[C@@H](Cc3ccccc3)[C@@H](Nc3ccccc3)C[C@@H]3CCN1[C@@H]32	x	x	x	11µM	u
COc1ccc(OC)c(NC(=O)CCN2CCN(c3ccccc3F)CC2)c1	n	n	n	13µM	29.1µM
OCCN1CCN(CC/C=C2/c3ccccc3Sc3ccc(C(F)(F)F)cc32)CC1	n	u	u	9.4µM	21µM
CCn1c(SCc2cccnc2)nc2c1c(=O)n(C)c(=O)n2C	n	n	n	n	n
CCN(CC)S(=O)(=O)c1cccc(C(=O)Nc2ccc(C#N)cc2)c1	n	n	n	8.2µM	u
O=S(=O)(c1ccccc1)c1nc(-c2cccs2)oc1NCc1cccnc1	n	x	x	n	n
Cc1ccc(CCNC(=O)CCc2cn(Cc3ccccc3C)c3ccccc23)cc1	n	x	x	16µM	18µM
CC1CCN(S(=O)(=O)c2ccc(NC(=O)Cc3ccc(S(=O)(=O)N4CCOCC4)s3)cc2)CC1	n	x	x	23µM	18µM
CCCNC(=O)CC(NS(=O)(=O)c1ccc(NC(C)=O)cc1)C(C)C (centres undefined)	n	n	n	n	n
O=C(N/N=C1\CC2CC=CC12)c1ccc(COc2ccccc2)cc1 (centres undefined)	n	5µM	5µM	u	n
COc1ccc(Cl)cc1NC(=O)CCCC(=O)c1ccccc1	x	n	n	u	21µM
CCc1ccc(Oc2c(C(F)(F)F)oc3c(CN4CCN(C)CC4)c(O)ccc3c2=O)cc1	n	x	x	26µM	u

High-throughput results from PubChem BioAssay.
